The entries come from a sample that favours the strongest signals as a whole.
B1: Epa1 (Candida glabrata), Q6FUW5_CANGA (protein)
chain: MILNPALFLNKCVCIYTTLILLLLTNGGYATSSNDISLASKDPTTFPLGCSPDITTPKKGLSMELYSYDFRKKGSYPCWDAAYLDPNYPRTGYKSHRLLAKVDGVTGNINFYYHATKGCTPQLGHLPASYNYPKPLTMTNFTMLLYGYFRPKVTGFHTFTISADDLLFVNFGAGNAFDCCRRDSSADHFGNYQAYAIWGSKTAKDELTVHLDAGVYYPIRLFYNNREYDGALSFTFKTESNENTVSDFSEYFFSLDDTEEGCPGLISYDSSCASVKTSKIIGIDYHTETPNENLVPITKTIYHLGIPCTGTTTTPLCGSGFYDPLANKCVTINTSSTSSVTKTTSHTTSKEVSFHSSISSQKTLIPKSIPSPYGPIKSQSIPTEMETSSEISSSEYAFSDVISTPSHSPYTKKHSSLNSSSYTSTVIHSLTSYSISQGIFSTSLSEQNITSKSSTDKFSTATSMSNSITQSSIIISQSSTNNENYTTTSMHTSSDKISTETLNNSISTTTSILFSNSSTILKNNTTIISSDKDTHYHPVNPTIVCSTNKTEIICASITQPSISNSNNHWSSSVLRFNSTTVRSTLPSSAGSNETSINVPFSSSTESNASTSSTSTSNSKTVRSTLPSSAGSNETSINVPFSSSTESNTSTSSTSTSNSKTVRSTLPSSAGSNETSINVPFSSSTESNASTSSTSTSNSKTVRSTPFSSAGIIMTSLSQRNNKSASSYASSNSKCYNTADSCRKVHSTPSYLLTSSYTSEGVDYDCSLVSTKLKINDTNCLNNKHTTKSCLKTSVTTTIPTLEIKTARKSSSNTIGLHSYPTSSPNKSISSAPIIGYISSFKTIKTASPSYQTSDLTTITTITSLNNPGSTAVENTHESNDKSRKTSSNDISSKHSVIKETKDAVESSNKSHQTNTLKCSSIIIASSSHNSYESLGGTTLTLTLSKVYSPQNNDTLPFLEISEVNPSRTVLPESSKMMQYLTSTEERNKTARNTIATNIVSISTFHFEGEGNAIRMGYTQLLLMLIGIIVMNIGT
B2: FaeGad (Escherichia coli) (protein)
chain: WMTGDFNGSVDIGGSITADDYRQKWEWEVGTGLNGFGSVLNDLTNGGTKLTITVTGNKPILLGRTKEAFATPVTSGVDGIPHIAFTDYEGASVELRNPDGETEKGLTYFVLPMKNAEGTKVGSVKVNASYAGALGRGGVTSADGELMSLFAEGSHAIFYGGLPTNVKNSELKGGSAAAARTELFGSLSKNDILGQIQRVNANITSLVNVPGSFNENMAYTDGSVVSVAYALGIANGQTIEATFNQAVTTSTQWSAPLNVAITYY

What was measured:
Assay in all cases: glycan array binding signal (z-score within array); higher = stronger binding
Settings in all cases: glycan notation: IUPAC condensed, linker removed
[1] = target: Fuc(a1-2)Gal(b1-3)GalNAc(b1-3)Gal(a1-4)Gal(b1-4)Glc
Outline: (§1)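 Glycan array data were curated from 3228 arrays in the Consortium for Functional Glycomics database and kept only where the protein sequence was available. Glycan names were converted to IUPAC-condensed notation, and columns mapping to the same glycan were averaged. The binding signal is a within-array Z-score, averaged across arrays of the same protein sequence at different concentrations or buffers and across linkers. Negative Z-scores can be read as non-binding.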

[2] = target: Fuc(a1-2)Gal(b1-4)GlcNAc6S
Outline: as §1

[3] = target: Fuc(a1-2)Gal6S(b1-4)GlcNAc
Outline: as §1

[4] = target: Fuc(a1-2)[Gal(a1-3)]Gal(b1-3)GlcNAc
Outline: as §1

[5] = target: Fuc(a1-2)[GalNAc(a1-3)]Gal(b1-4)GlcNAc
Outline: as §1

Gal(a1-3)GlcNAc = target: Gal(a1-3)GlcNAc
Outline: as §1

Gal(a1-4)Gal(b1-4)Gal = target: Gal(a1-4)Gal(b1-4)Gal
Outline: as §1

Gal(a1-4)Gal(b1-4)GalNAc = target: Gal(a1-4)Gal(b1-4)GalNAc
Outline: as §1

Gal(a1-6)Glc = target: Gal(a1-6)Glc
Outline: as §1

Gal(b1-3)Gal = target: Gal(b1-3)Gal
Outline: as §1

[6] = target: Gal(b1-3)[Fuc(a1-4)]GlcNAc(b1-3)Gal(b1-4)GlcNAc
Outline: as §1

[7] = target: Gal(b1-3)[Neu5Ac(b2-6)]GlcNAc
Outline: as §1

[8] = target: Gal(b1-4)GalNAc(b1-3)[Fuc(a1-2)]Gal(b1-4)GlcNAc
Outline: as §1

[9] = target: Gal(b1-4)GlcNAc(b1-3)GalNAc
Outline: as §1

[10] = target: Gal(b1-4)GlcNAc(b1-6)[Gal(b1-3)]GlcNAc
Outline: as §1

Gal3S6S(b1-4)GlcNAc6S = target: Gal3S6S(b1-4)GlcNAc6S
Outline: as §1

Gal4S(b1-4)GlcNAc = target: Gal4S(b1-4)GlcNAc
Outline: as §1

Gal6S(b1-4)Glc6S = target: Gal6S(b1-4)Glc6S
Outline: as §1

[11] = target: GlcNAc(b1-4)[GlcNAc(b1-6)]GalNAc
Outline: as §1

[12] = target: Neu5Ac(a2-3)Gal(b1-3)GalNAc
Outline: as §1

[13] = target: Neu5Ac(a2-3)Gal(b1-4)GlcNAc(b1-3)Gal(b1-4)[Fuc(a1-3)]GlcNAc
Outline: as §1

[14] = target: Neu5Ac(a2-3)Gal(b1-4)GlcNAc(b1-6)[Gal(b1-3)]GalNAc
Outline: as §1

[15] = target: Neu5Ac(a2-3)Gal6S(b1-4)GlcNAc
Outline: as §1

[16] = target: Neu5Gc(a2-3)Gal(b1-4)GlcNAc
Outline: as §1

Fuc(a1-2)GlcNAc = target: Fuc(a1-2)GlcNAc
Outline: as §1

[17] = target: Gal(b1-3)[Fuc(a1-4)]GlcNAc(b1-3)Gal(b1-4)[Fuc(a1-3)]GlcNAc
Outline: as §1

Gal(b1-4)Glc6S = target: Gal(b1-4)Glc6S
Outline: as §1

[18] = target: Gal(b1-4)GlcNAc(b1-3)Gal(b1-4)Glc
Outline: as §1

Glc(a1-4)Glc = target: Glc(a1-4)Glc
Outline: as §1

Glc(a1-6)Glc(a1-6)Glc = target: Glc(a1-6)Glc(a1-6)Glc
Outline: as §1

Glc(b1-4)Glc = target: Glc(b1-4)Glc
Outline: as §1

[19] = target: GlcNAc(a1-3)Gal(b1-4)GlcNAc
Outline: as §1

[20] = target: GlcNAc(b1-4)GlcNAc(b1-4)GlcNAc
Outline: as §1

[21] = target: Man(a1-2)Man(a1-2)Man(a1-6)[Man(a1-3)]Man
Outline: as §1

[22] = target: Neu5Ac(a2-3)Gal(b1-4)[Fuc(a1-3)]GlcNAc
Outline: as §1

[23] = target: Neu5Ac(a2-3)Gal(b1-4)[Fuc(a1-3)]GlcNAc(b1-3)Gal(b1-4)[Fuc(a1-3)]GlcNAc(b1-3)Gal(b1-4)[Fuc(a1-3)]GlcNAc
Outline: as §1

Neu5Ac(a2-3)GalNAc = target: Neu5Ac(a2-3)GalNAc
Outline: as §1

[24] = target: Neu5Ac(a2-6)Gal(b1-4)GlcNAc(b1-3)Gal(b1-4)GlcNAc
Outline: as §1

[25] = target: Neu5Ac(a2-6)Gal(b1-4)GlcNAc(b1-3)Gal(b1-4)[Fuc(a1-3)]GlcNAc(b1-3)Gal(b1-4)[Fuc(a1-3)]GlcNAc
Outline: as §1

[26] = target: Neu5Ac(a2-8)Neu5Ac(a2-8)Neu5Ac
Outline: as §1

Binder	glycan array binding signal (z-score) [1]	glycan array binding signal (z-score) [2]	glycan array binding signal (z-score) [3]	glycan array binding signal (z-score) [4]	glycan array binding signal (z-score) [5]	glycan array binding signal (z-score) (Gal(a1-3)GlcNAc)	glycan array binding signal (z-score) (Gal(a1-4)Gal(b1-4)Gal)	glycan array binding signal (z-score) (Gal(a1-4)Gal(b1-4)GalNAc)	glycan array binding signal (z-score) (Gal(a1-6)Glc)	glycan array binding signal (z-score) (Gal(b1-3)Gal)	glycan array binding signal (z-score) [6]	glycan array binding signal (z-score) [7]	glycan array binding signal (z-score) [8]	glycan array binding signal (z-score) [9]	glycan array binding signal (z-score) [10]	glycan array binding signal (z-score) (Gal3S6S(b1-4)GlcNAc6S)	glycan array binding signal (z-score) (Gal4S(b1-4)GlcNAc)	glycan array binding signal (z-score) (Gal6S(b1-4)Glc6S)	glycan array binding signal (z-score) [11]	glycan array binding signal (z-score) [12]	glycan array binding signal (z-score) [13]	glycan array binding signal (z-score) [14]	glycan array binding signal (z-score) [15]	glycan array binding signal (z-score) [16]	glycan array binding signal (z-score) (Fuc(a1-2)GlcNAc)	glycan array binding signal (z-score) [17]	glycan array binding signal (z-score) (Gal(b1-4)Glc6S)	glycan array binding signal (z-score) [18]	glycan array binding signal (z-score) (Glc(a1-4)Glc)	glycan array binding signal (z-score) (Glc(a1-6)Glc(a1-6)Glc)	glycan array binding signal (z-score) (Glc(b1-4)Glc)	glycan array binding signal (z-score) [19]	glycan array binding signal (z-score) [20]	glycan array binding signal (z-score) [21]	glycan array binding signal (z-score) [22]	glycan array binding signal (z-score) [23]	glycan array binding signal (z-score) (Neu5Ac(a2-3)GalNAc)	glycan array binding signal (z-score) [24]	glycan array binding signal (z-score) [25]	glycan array binding signal (z-score) [26]
B1	-0.549	1.65	-0.128	-0.553	-0.557	0.208	0.374	1.29	0.344	2.4	1.75	0.26	2.42	2.41	2.48	-0.544	-0.551	2.71	-0.556	-0.547	-0.553	1.96	-0.557	-0.549																
B2	-0.404								0.615																-0.247	0.979	0.601	0.629	9.55	10.2	3.57	0.188	0.137	1.83	-0.45	-0.187	-0.452	-0.289	-0.414	-0.377

From the supplement of paper PMC8728848
